Molecules are shown by their SMILES. Screen size: about 330,000 compounds; about 4,200 (1.3%) were called active. A call without a number means that no potency is given here. Inconclusive results (about 6%) are left out. The sample holds actives, similar compounds and a random draw of the others, so the mix is not that of the screen. Unmarked numbers belong to inactive results. Calls come from the whole dose curve; as a rule, active = well fitted activation curve with a large enough effect; inconclusive = small, poorly fitted or top-dose-only effect; inactive = no such curve, though single readings can be large or run the other way.
Potency is the fitted concentration of half-maximal effect.

A short description of this test: qHTS screen for small molecules that induce genotoxicity in human embryonic kidney (HEK293T) cells expressing luciferase-tagged ELG1. Note: nearly all actives have a fitted effect of over 60% in size. The following applies: HEK293T ELG1-luciferase reporter, luminescence, 16 h; series mostly up to 46 µM. The method, boiled down: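 Screening used a luciferase reporter fused to human ELG1 in HEK293T cells. Luminescence was read on a CCD plate imager after 16 hr exposure and 30 min ONE-Glo incubation.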
A general note: qHTS replaces the single test concentration by a dilution series.
Take `Cc1ccc(/C=N/NC(=O)c2cc3ccccc3cc2O)o1`: the Potency result is “inactive”. Same read-out and setting: the entry for `O=C1CCC/C=C\C[C@@H](CC(=O)N(CCO)Cc2ccccc2)C(=O)NCCO1` is “inactive”; for `O=C(c1ccc(N2CCOCC2)c([N+](=O)[O-])c1)N1CCN(c2ccccc2F)CC1` it is “inactive”.

Consider `O=C(CSc1nc2ccccc2c(=O)n1Cc1ccc(F)cc1)NCC1CCCO1` (stereo unspecified), for which the Potency result is “inactive”. With `Cc1ccc(Nc2nc(N3CCOCC3)nc(N3CCOCC3)n2)cc1Cl`, the activity change, positive = activation was 0.349% [at 9.26 µM]. As to `CCN([C@H](CO)C(C)C)S(=O)(=O)c1ccccc1Br`, the Potency entry is “inactive”. With `Cc1cc(O)cc(O)c1C(=O)Cc1cnn(-c2ccccc2)c1`, the Potency entry is “inactive”. Turning to `COc1ccc(/C=N\NC(=O)c2sc(N)nc2C)cc1OC`, the Potency result was “inactive”. In the case of `COc1ccc(-c2csc(-c3cccs3)n2)cc1OC`, the Potency is 16.4 µM (active). On the same count and under the same terms, next, `O=C(c1cc(-c2ccc(O)cc2)on1)N1CCCc2ccccc21`: “inactive”; `Cc1c(C(=O)Nc2ccccn2)oc2ccc(Br)cc12`: 9.2 µM (active); `O=C(Cn1cnc2c(OCc3ccccc3)ncnc21)NCc1nc2ccccc2[nH]1`: “inactive”. On the same count and under the same terms, the entry for `CCCCN1Cc2c(nc3cc(-c4ccccc4)[nH]n3c2=O)C1=O` is “inactive”. Still for that read-out and setting: the entry for `CN[C@H](C(=O)NC[C@H]1O[C@@H](n2cnc3c(N)ncnc32)[C@H](O)[C@@H]1O)[C@@H](C)OCc1ccccc1` is “inactive”; for `Cc1ccc(C(=O)OCC(=O)NCc2cc(C)c(O)c(C)c2)cc1S(=O)(=O)N1CCCCC1` it is “inactive”; for `CC[C@]12c3[nH]c4ccc(Cl)cc4c3CCN1C(=O)[C@@H](CC(=O)NCCCOC)C[C@@H]2C(=O)N1CCN(C(=O)c2ccco2)CC1` it is “inactive”.

With `Cc1cc(Cl)c(S(=O)(=O)NCC2CCCO2)cc1OCC(N)=O` (stereo unspecified), the Potency entry is “inactive”. The same measure, in the same setting: next, `CCCN=C1N(C)C[C@@H]2[C@@H]3C(=O)N(Cc4ccccc4)C(=O)[C@@H]3[C@](C)(C(=O)OC)N12`: “inactive”; `O=C(Nc1cccnc1)c1cc(Cl)ccc1Cl`: “inactive”.

Turning to `CCCCOc1ccc(C(=O)NCC(=O)OCC(=O)c2c(N)n(C)c(=O)n(C)c2=O)cc1`, the Potency result was “inactive”. Regarding `CCOc1ccc(C(=O)Nc2ccncc2)cc1`, the Potency result is “inactive”. Same read-out and setting: next, `O=C(/C=C/NCc1ccc(F)cc1)c1ccccc1`: “inactive”; `O=C(Nc1cccc(NC(=O)c2ccco2)c1)c1cnccn1`: “inactive”; `O=C(NCc1ccco1)c1sc2cccc(F)c2c1Cl`: 18.4 µM (active).

In the case of `Cc1ccc2[nH]c(=O)c(COC(=O)c3ccccn3)cc2c1`, the Potency entry was “inactive”. Same read-out and setting: next, `O=C(NC(=O)c1ccccc1)Nc1ccccc1O`: 1.83 µM (active); `Cc1ccc(NC(=O)c2cc(-c3ccccc3O)n[nH]2)cc1C`: “inactive”. With `CCC1CCCCN1C(=S)NC(=O)c1ccco1` (stereo unspecified), the Potency result was “inactive”. The same measure, in the same setting: next, `COc1cc(OC)cc(C(=O)NNC(=O)Cc2cccs2)c1`: “inactive”; `O=C(COC(=O)c1cccc(Br)c1)Nc1cccc2c1C(=O)c1ccccc1C2=O`: 13 µM (active); `O=C(CSc1ncn[nH]1)Nc1ccc(Br)cc1Br`: “inactive”. Still for that read-out and setting: next, `COc1cc(NC(=O)COC(=O)c2cc(S(=O)(=O)N3CCOCC3)ccc2F)cc(OC)c1`: “inactive”; `CC(Sc1nncn1C)C(=O)NCCC1=CCCCC1` (stereo unspecified): “inactive”. In the case of `CCN(CC(=O)NC(C)C)C(=O)c1cc(S(=O)(=O)N2CCCCC2)ccc1N1CCCCC1`, the Potency entry was “inactive”. Take `COc1ccc(C(=O)NCc2nnc(SCCOc3ccccc3)n2C)cc1`: the Potency entry was “inactive”. Same read-out and setting: the entry for `Cc1ccc(S(=O)(=O)Cc2cc(-c3ccc(Cl)cc3)no2)cc1` is “inactive”. Same read-out and setting: the entry for `O=C(c1cnccn1)N1CCN(S(=O)(=O)c2cccc(Cl)c2)CC1` is “inactive”; for `C=CCNC(=O)c1ccccc1SCc1c(C)noc1C` it is “inactive”. Same read-out and setting: next, `COc1cc(OC)c2c(-c3cccc(-c4cccc(N)c4)c3)cc(=O)oc2c1`: “inactive”; `N#CCC(=O)Nc1ccc(C(=O)OCC(=O)Nc2sc3c(c2C#N)CCCC3)cc1`: “inactive”. Regarding `Cc1noc(C)c1S(=O)(=O)N(C)C[C@H]1Oc2ccc(NC(=O)C3CC3)cc2C(=O)N([C@H](C)CO)C[C@@H]1C`, the Potency result is “inactive”. Same read-out and setting: the figure for `Cc1cccc(NC(=O)COc2ccc(Br)cc2C)n1` is 2 µM (active); for `C(=N/N1CCN(c2ccccc2)CC1)/c1cccs1` it is 14.6 µM (active); for `Oc1cccc2ccc(/C=C/c3ccc(Br)s3)nc12` it is 20.6 µM (active). Regarding `O=C(Nc1ccncc1)c1cc2ccccc2o1`, the Potency result was “inactive”. Turning to `Cc1ccc(S(=O)(=O)Nc2ccc3c(c2)C(=O)N([C@H](C)CO)C[C@@H](C)[C@@H](CN(C)C(=O)Nc2cccc4ccccc24)O3)cc1`, the Potency result was “inactive”. Same read-out and setting: next, `CC(C)Cn1c(SCC(=O)Nc2ccc(Cl)cc2F)nc(O)cc1=O`: “inactive”. Regarding `COc1ccc(Nc2nnc(C)c3ccccc23)cc1`, the Potency result was “inactive”.

`CN1C(=O)[C@H]2[C@@H](/C=C/c3ccccc3)N3C(=O)CN(Cc4ccc(-c5ccccc5)cc4)C(=O)[C@@]3(C)[C@H]2C1=O`: the Potency result was “inactive”.

Turning to `C=CC[C@H](CC(=O)NCCO)C(=O)N[C@@H](COC(=O)[C@@H](CC=C)Cc1ccc(F)cc1)Cc1c[nH]c2ccccc12`, the Potency entry was “inactive”.

For `CC(C)Cc1cc(C(=O)Nc2cc(Br)ccc2O)no1`, the Potency was 8.2 µM (active). For the compound `CC(C)c1ccc(C(=O)NCCCc2ccccc2)cc1`, the Potency is 18.4 µM (active). For the compound `CN(C(=O)c1cccc(NC(=O)Cc2cccc([N+](=O)[O-])c2)c1)C1CCCCC1`, the Potency entry is “inactive”. On the same count and under the same terms, next, `Cc1ccc(C2(C)NC(=O)N(CC(=O)N3CC(=O)Nc4ccccc43)C2=O)cc1` (stereo unspecified): “inactive”; `CCOc1cccc(/C=C/c2ccc3ccccc3n2)c1OC(C)=O`: 0.366 µM (active). As to `COc1ccc2oc(-c3cccc(NC(=O)CSc4ccc(Cl)cc4)c3)nc2c1`, the Potency entry is “inactive”. On the same count and under the same terms, the figure for `COc1ccccc1Nc1ncnc2c1oc1ccccc12` is 14.6 µM (active); for `O=C(COC(=O)c1ccc(F)c(S(=O)(=O)N2CCOCC2)c1)NCc1ccc2c(c1)OCO2` it is “inactive”. With `O=C1NC(Cc2ccc(O)cc2)c2nc3ccc(Cl)cc3c(=O)n2-c2ccccc21` (stereo unspecified), the Potency result is “inactive”.

Consider `O=C(OCC(=O)N1CCCC1)c1ccco1`, for which the Potency result is “inactive”.

As for `Cc1ccccc1Nc1nc(N)nc(CN2CCN(c3ccccn3)CC2)n1`, the Potency entry is “inactive”. On the same count and under the same terms, the entry for `C[C@H]1CN([C@@H](C)CO)C(=O)Cc2cc(NC(=O)Cc3ccccc3)ccc2O[C@H]1CN(C)S(=O)(=O)c1cccs1` is “inactive”; for `O=C(NCC#CCSc1nnc(-c2cccc3ccccc23)o1)c1cccs1` it is “inactive”; for `COc1ccc(C(=O)OCC(=O)Nc2cccc(C(C)=O)c2)cc1OC` it is “inactive”. Same read-out and setting: next, `Cc1ccc(-n2c(SCC(=O)N3CCC(C(=O)O)CC3)nc3ccccc3c2=O)cc1C`: 14.6 µM (active); `Cc1c(C(=O)Nc2cccc(S(=O)(=O)N3CCOCC3)c2)oc2ccccc12`: “inactive”. The same measure, in the same setting: next, `C/C(=N\NC(=O)OC(C)(C)C)c1ccc[nH]1`: 14.6 µM (active).

Take `O=C(COC(=O)c1ccccc1C(=O)c1ccccc1)c1ccco1`: the Potency result is “inactive”. Still for that read-out and setting: next, `CS(=O)(=O)N1CCC(C(=O)N2CCN(c3ccccc3)CC2)CC1`: “inactive”; `COc1ccc(-c2cc(=O)c3c(O)cc(O[C@@H]4O[C@H](CO[C@@H]5O[C@@H](C)[C@H](O)[C@@H](O)[C@H]5O)[C@@H](O)[C@H](O)[C@H]4O)cc3o2)cc1O`: “inactive”; `O=C(Nc1cccc(S(=O)(=O)N2CCOCC2)c1)C12CC3CC(CC(C3)C1)C2`: “inactive”. Turning to `CCCC(CNC(=O)COC(=O)C1=NNC(=O)CC1)c1ccc(Cl)cc1Cl` (stereo unspecified), the Potency entry is “inactive”. Still for that read-out and setting: the entry for `COc1ccc(S(=O)(=O)N2CCN(CC(=O)N3CCOCC3)CC2)cc1OC` is “inactive”; for `CC(=O)Nc1cccc(Nc2nc(-c3cccs3)nc3ccccc23)c1` it is “inactive”. The same measure, in the same setting: next, `O=C(NCc1cccnc1)c1cccc(-c2cc3ccccc3oc2=O)c1`: “inactive”. The same measure, in the same setting: the entry for `Cc1cc(C)cc(NC(=O)N2CCCCCCC2)c1` is “inactive”; for `COc1cc(/C=C2\Oc3ccc(C#Cc4ccc(O)cc4)cc3C2=O)cc(OC)c1` it is “inactive”; for `O=C(c1cc(-c2ccc(O)cc2)on1)N1CCOCC1` it is 4.61 µM (active).

For `Cc1ccnc(NC(=O)CCNS(=O)(=O)c2ccc(C)c(C)c2)c1`, the Potency was 1.64 µM (active). Still for that read-out and setting: next, `CN(Cc1ccc(F)cc1)C(=O)CN1C(=O)c2ccccc2S1(=O)=O`: “inactive”.

Consider `C=CC(COCc1ccccc1)N(CC(=O)OC)S(=O)(=O)c1cc(Br)ccc1OC` (stereo unspecified), for which the Potency entry was “inactive”. For `Cc1ccc(C(=O)NNC(=O)CSc2nnc3ccccn23)cc1`, the Potency entry was “inactive”.

For `Cc1ccnc(SCC(=O)Nc2cccc(S(=O)(=O)N3CCOCC3)c2)n1`, the Potency result was “inactive”. The same measure, in the same setting: the figure for `c1ccc(CCN2CN=C(Nc3nc4ccccc4o3)NC2)cc1` is 18.4 µM (active). On the same count and under the same terms, the figure for `Oc1ccccc1-c1cc(-c2ccc(Cl)cc2)n[nH]1` is 2.31 µM (active); for `Cc1noc(NS(=O)(=O)c2ccc(N/C=C/C(=O)c3ccccc3)cc2)c1C` it is “inactive”; for `Nn1c(SCC(=O)Nc2ccc3c(c2)CCC3)nnc1C1CC1` it is “inactive”. In the case of `CN(C)C(=O)CCc1ccc2c3c([nH]c2c1)[C@]1(C)[C@@H](C(=O)N2CCCCC2)C[C@H](CC(=O)NCCC2=CCCCC2)C(=O)N1CC3`, the Potency entry was “inactive”. Still for that read-out and setting: next, `Nc1c(-c2ccc(F)cc2)cnc2ncnn12`: “inactive”; `O=C(COC(=O)c1ccccc1O)NCc1ccco1`: “inactive”; `CCN(CC)c1ccc(/C=N/NC(=O)CNC(=O)c2cccs2)cc1`: “inactive”. On the same count and under the same terms, next, `Cc1cccc(S(=O)(=O)CC(=O)Nc2nc(-c3ccccc3)cs2)c1`: “inactive”; `COc1ccc(C(=O)NCc2ccccc2C)cc1S(=O)(=O)NC1CCCC1`: “inactive”. On the same count and under the same terms, the figure for `CC(C)C(=O)Nc1cccc(C(=O)Nc2ccc3c(c2)OCO3)c1` is 6.51 µM (active); for `CCc1ccc(C(=O)COC(=O)c2ccco2)cc1` it is 23.1 µM (active); for `COc1ccccc1N(CC(=O)Nc1ccc(C)cc1Cl)S(=O)(=O)c1cccs1` it is “inactive”.

In the case of `O=C(Nc1ccccc1N1CCN(c2ccccc2)CC1)c1cccc(F)c1`, the Potency result is “inactive”. Consider `O=S(=O)(Nc1ncnc2sccc12)c1cccc(F)c1`, for which the Potency entry was “inactive”. The same measure, in the same setting: the entry for `Cc1cc(C(=O)CSc2nc(N)cc(=O)[nH]2)c(C)n1-c1cccc(F)c1` is “inactive”.

For the compound `Cc1cc(C)nc(Nc2ncn[nH]2)n1`, the Potency entry was “inactive”. Same read-out and setting: the figure for `CS(=O)(=O)N1CCc2nc(-c3ccccc3)sc2C1` is 9.2 µM (active).

The values above are taken from PubChem BioAssay AID504466 (National Center for Advancing Translational Sciences (NCATS), 2011).
